Shown are actives, neighbours in structure and some others; about 1.4% of the full set was active somewhere.
ZTA counter: ZTA (EBV) inhibition in EBNA-1 counter-screen | AID 2234 | inhibition, % at 11 µM | hit rate 0.15% among 320,000 | P03206 | ZTA-DNA binding, fluorescence polarization; in the data active means inhibition above about 33%
LANA-H2A inh: blocks KSHV LANA binding to histone H2A/H2B | cell-free LANA-H2A/H2B peptide, fluorescence polarization | inhibition, % (concentration not given with the values) | hit rate 0.6% among 320,000 | AID 2629; in the data active means inhibition mostly above about 10%, no sharp cut-off; inactive means mostly below about 6.7%
LYPLA1 inh: LYPLA1 (human) inhibition in PME1 counter-screen. AID 2174. O75608. inhibition, % at 5.9 µM. hit rate 0.16% among 320,000. recombinant LYPLA1, FP-Rh probe fluorescence polarization;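 active means inhibition above the mean of all tested compounds plus 3 SD, set per campaign, cut at about 14% in these data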;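 further: inhibitors block serine hydrolase probe labeling of LYPLA1 so polarization falls; 0% = enzyme with DMSO and 100% = wells lacking LYPLA1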
Target sequence (O75608 whole entry, looked up): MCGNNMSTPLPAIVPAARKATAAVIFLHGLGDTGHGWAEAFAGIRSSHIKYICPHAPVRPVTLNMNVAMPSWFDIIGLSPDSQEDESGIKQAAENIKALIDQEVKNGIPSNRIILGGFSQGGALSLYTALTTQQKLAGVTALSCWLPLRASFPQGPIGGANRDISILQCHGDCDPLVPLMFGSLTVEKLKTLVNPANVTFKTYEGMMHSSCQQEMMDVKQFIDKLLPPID
LYPLA2 counter: LYPLA2 (human) inhibition in PME1 counter-screen; recombinant LYPLA2, FP-Rh probe fluorescence polarization; inhibition, % at 5.9 µM; hit rate 0.38% among 320,000;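 active means inhibition above the screen-wide mean plus 3 SD, limit set per campaign, cut at about 26% in these data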;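 further: 0% = LYPLA2 with DMSO and 100% = wells lacking LYPLA2 enzyme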
Target sequence (O95372 whole entry, looked up): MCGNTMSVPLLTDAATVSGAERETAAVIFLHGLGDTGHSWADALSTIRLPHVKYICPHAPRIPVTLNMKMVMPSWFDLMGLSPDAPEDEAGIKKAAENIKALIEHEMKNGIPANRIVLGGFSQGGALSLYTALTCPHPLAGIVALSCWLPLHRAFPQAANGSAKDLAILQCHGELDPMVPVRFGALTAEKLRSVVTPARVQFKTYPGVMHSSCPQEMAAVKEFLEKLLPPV
EBNA-1 inhibitor: blocks EBNA-1 binding to DNA | EBNA-1 DNA binding, fluorescence polarization | hit rate 0.34% among 300,000 | inhibition, % at 14.8 µM | AID 1950; in the data active means inhibition above about 28%
EBNA-1 inh conf: EBNA-1 (EBV) inhibition, confirmation; shares compounds with EBNA-1 inhibitor; Recombinant EBNA-1 DBD, Cy5-DNA fluorescence polarization; inhibition, % at 14.8 µM; hit rate 35% among 830; AID 2292;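 active means mean inhibition across replicates above a set limit taken from the earlier primary screen, cut at about 28% in these data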;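 further: plate controls were EBNA-1 protein with DMSO for no effect and wells lacking EBNA-1 for full effect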
ZTA counter trip: ZTA (EBV) inhibition, triplicate counter-screen; shares compounds with EBNA-1 inhibitor; Zta-ZRE DNA binding, Cy5 fluorescence polarization; inhibition, % at 11.1 µM; 830 tested, under 10 active; AID 2328;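 active means mean inhibition over triplicates above a set limit taken from the primary EBNA-1 screen, cut at about 37% in these data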;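 further: purified full length Zta protein with Cy5 labeled ZRE DNA probe; 0% = Zta with DMSO and 100% = wells lacking Zta protein; inhibitors lower polarization by freeing the labeled DNA probe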
Numbers without * were called inactive; x = no result shown.

SMILES	ZTA counter	LANA-H2A inh	LYPLA1 inh	LYPLA2 counter	EBNA-1 inhibitor	EBNA-1 inh conf	ZTA counter trip
CC(/C=N/NC(=O)CSc1ccccn1)=C\c1ccc(C(C)C)cc1	2.7	-0.3	-3.1	19.6	6.5	x	x
O=C(Nc1cccc(NC(=O)c2ccc(F)cc2)c1)c1ccc(F)cc1	8.1	-0.2	0.2	0.3	28.3*	9.8	2.4
CCOc1ccc(/C=N/NC(=O)C(=O)NCc2ccco2)cc1	-5.5	-0.3	-2.8	-1.8	33.9*	-7.7	-1.5
COc1ccc(CNC(=O)CN2C(=O)C3CCCN3c3ncc(Cl)cc32)cc1 (stereo unspecified)	20.2	-4.6	-4.8	-12.4	29.1*	-7.6	-1.8
Cc1cccc(C)c1NC(=O)COc1ccc2c(C)c(Cc3ccccc3)c(=O)oc2c1	11.3	3.9	-2.0	-4.5	67.7*	7.1	-5.3
COc1ccc(Cc2nnc(NC(=O)Nc3ccccc3F)s2)cc1OC	3.9	3.8	-6.0	-14.2	36.7*	70.6*	10.1
CC(C)NC(=S)N/N=C/c1cc(Br)ccc1O	-6.5	0.7	-0.2	5.5	12.1	x	x
O=C(O)CSCC(=O)Nc1ccccc1	-9.8	-2.0	-1.4	-2.2	-11.4	x	x
COc1ccc(/C(O)=C2/C(=O)C(=O)N(CCN3CCNCC3)C2c2cccc([N+](=O)[O-])c2)cc1 (stereo unspecified)	1.7	-8.1	-4.3	-3.5	-7.7	x	x
CC1CCCC1/C(=N/O)c1ccccc1 (stereo unspecified)	-4.5	1.3	-1.6	3.3	-3.6	x	x
Cc1ccc(NC(=O)Cn2cnc3sc(C(=O)NCc4ccco4)c(C)c3c2=O)cc1Cl	-11.6	-5.1	-6.6	22.7	8.7	x	x
COc1ccc(CN2CCc3c([nH]c4ccccc34)C2)c(OC)c1C	6.1	-7.1	-1.4	5.5	6.0	x	x
COc1cccc(Cn2c(=S)[nH]c3ccc(N4CCOCC4)cc3c2=O)c1	-3.9	0.8	3.2	-3.8	28.7*	7.8	-11.0
O=C(COc1coc(CN2CCCc3ccccc32)cc1=O)Nc1ccccc1	0.1	1.5	-0.2	-3.6	-11.2	x	x
Cc1cc(Cl)ccc1OCC(=O)NC(=S)Nc1ccccc1N1CCOCC1	14.1	-1.7	-1.2	-2.2	44.0*	38.0*	8.5
COc1ccccc1CNC(=O)C1CCN(C(=O)N(C)C)CC1	31.1	-2.6	0.5	2.0	78.1*	3.4	2.6
O=C(C[n+]1ccc(C(=O)NCc2ccccc2)cc1)c1ccc(Cl)cc1	-13.1	8.6	-2.4	6.3	-2.6	x	x
NS(=O)(=O)c1ccc(CCNC(=O)c2cc(-c3ccccn3)nc3ccc(Br)cc23)cc1	-1.1	4.7	-18.6	-52.0	42.8*	35.9*	3.0
COc1ccc(CCNC(=O)c2sc(=S)n(C)c2N)cc1	-9.5	-0.9	-0.3	-0.8	27.9*	2.6	-4.7
CCOC(=O)N1CCN(c2ccc([N+](=O)[O-])cc2)CC1	-5.0	-5.9	-5.7	3.0	19.3	x	x
O=C1c2ccccc2C(=O)N1CCCCN(C(=O)c1cc2ccccc2oc1=O)c1ccc(Cl)cc1	0.9	0.7	-4.5	-4.9	36.6*	0.4	18.6
COc1cccc(-c2c(C(=O)N/N=C(\C)c3ccc(Cl)s3)nnn2-c2nonc2N)c1	-5.7	-5.2	-5.5	-9.5	35.3*	6.3	-7.4
O=C(Nc1cccc(NC(=O)c2cccs2)c1)c1ccc(Br)cc1	12.5	4.1	-4.7	-14.7	69.8*	75.3*	8.5
COC(=O)c1ccc2c(=O)[nH]c(CSc3nc(-c4ccc(F)cc4)cs3)nc2c1	-17.2	-0.1	0.1	-1.2	59.6*	34.1*	11.8
CC(C)(C)[C@H]1COC(=O)CCCC/C=C\C[C@H](CC(=O)NCCO)C(=O)N1	x	1.2	x	x	x	x	x
SMILES	ZTA counter	LANA-H2A inh	LYPLA1 inh	LYPLA2 counter	EBNA-1 inhibitor	EBNA-1 inh conf	ZTA counter trip
O=C(COC(=O)COc1cccc(C(F)(F)F)c1)NC(=O)NC1CCCCC1	2.7	1.5	0.8	-0.2	4.5	x	x
CSc1ccccc1NC(=O)C(=O)c1c[nH]c2ccccc12	-6.5	1.7	-20.5	-22.9	-0.7	x	x
O=C(CSc1n[nH]c(-c2cc(Cl)ccc2Cl)n1)NCCN1C(=O)CSC1=O	-9.4	1.7	1.8	-4.0	5.1	x	x
O=C(c1cc(COc2ccc(F)cc2F)on1)N1CC2C[C@@H]3CC1C[C@H](C2)C3	4.7	-4.8	-0.2	7.3	-4.5	x	x
CC1CC(C)CN(C(=O)c2cccc(S(=O)(=O)Nc3cc(C(F)(F)F)ccc3Cl)c2)C1 (stereo unspecified)	9.8	-2.9	-1.0	-0.8	29.6*	2.3	-6.1
O=C(CCCCCNc1nc(=S)[nH]c2ccccc12)NCCc1ccc(Cl)cc1	3.1	1.5	-0.2	-3.1	66.1*	67.9*	2.4
O=C(COc1ccc2ccc(=O)oc2c1)Nc1cc([N+](=O)[O-])ccc1F	-4.6	1.2	0.3	3.7	5.3	x	x
O=C(NNC(=O)C1CC2CCC1C2)c1sc2ccccc2c1Cl (stereo unspecified)	-18.9	-3.2	0.3	3.0	3.6	x	x
O=C(CSc1nc2ccc(NC(=O)CSc3nnnn3-c3ccccc3)cc2s1)Nc1ccccc1	-2.6	2.9	-24.4	-53.5	48.8*	61.2*	0.0
Nc1nc(-c2ccc3c(c2)CCCC3)cs1	-16.6	1.2	-1.6	-4.0	53.1*	7.4	-5.7
O=C(CCC(=O)Nc1ccc(Br)cc1)N/N=C/c1ccc(F)cc1	13.4	3.0	-7.0	-9.3	33.6*	19.3	12.5
COc1ccc(Cl)cc1NC(=O)CN(C)C(=O)c1n[nH]c2ccccc12	-3.4	-1.0	-0.5	-5.7	3.1	x	x
CCCCN(C(=O)C(C)N1C(=O)c2ccccc2C1=O)c1c(N)n(CCCC)c(=O)[nH]c1=O (stereo unspecified)	4.5	1.9	0.8	-3.3	x	x	x
COC(=O)c1cccn(CC(=O)c2ccc(Cl)cc2)c1=O	11.7	-3.3	-3.4	-2.3	-0.2	x	x
COc1ccccc1NS(=O)(=O)c1cccc(-n2c(O)c(C=Nc3ccccc3C(=O)O)c3ccccc3c2=O)c1	10.0	-1.2	8.2	3.1	36.2*	21.1	6.3
Cc1cccc(NC(=O)CSc2ncnc3sc(C)c(C)c23)n1	x	-3.2	x	x	x	x	x
COc1ccccc1CCNC(=O)c1ccc(NC(=O)CC2SC(N3CCCCC3)=NC2=O)cc1 (stereo unspecified)	-12.8	-6.0	-1.6	14.7	x	x	x
O=C(NCCOc1ccccc1F)c1ccc2c(=O)n3c(nc2c1)CCC3	7.8	-2.4	-4.7	-5.6	x	x	x
O=C(c1cc(COc2ccc(F)cc2Cl)on1)N1CCCC(OCc2cccnc2)C1 (stereo unspecified)	-1.1	0.3	-2.2	3.0	0.2	x	x
COCCCNC(=O)c1c(N)n(-c2ccc(S(N)(=O)=O)cc2)c2nc3ccccc3nc12	24.6	3.5	-1.1	2.7	113.5*	64.8*	-12.8
Cn1c(=O)n(C)c2cc(N3CCOCC3)c(NC(=O)c3cccc(Cl)c3)cc21	3.0	-2.7	3.1	4.2	-2.6	x	x
